Source: PubChem BioAssay
miR-122 inh: raises miR-122 sensor activity in Huh7 cells | Huh7 psiCHECK-miR122 Renilla luciferase sensor, 48 h | activation, % at 12.5 µM | 340,000 tested, 0.14% active | AID 623901;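 active means mean activation of 30% or more, with every replicate also reaching 30%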;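 further: 0% = median of neutral control wells and 100% = median of positive control wells; higher luciferase signal means stronger suppression of miR-122 activity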
* hit, by the source's call. Shown is part of a subset that was picked to be rich in hits.

SMILES | miR-122 inh
C[C@@H]1CN([C@@H](C)CO)S(=O)(=O)c2ccc(C#C[C@@H](C)O)cc2O[C@H]1CN(C)CC1CCOCC1 | -43
CNC(=O)c1nnsc1S(=O)(=O)c1ccc(Cl)cc1 | 31*
CCCNC(=O)N(C)C[C@@H]1Oc2cc(C#CCOC)ccc2S(=O)(=O)N([C@H](C)CO)C[C@@H]1C | 1
CC(C)C#Cc1ccc2c(c1)O[C@@H](CN(C)Cc1ccccn1)[C@H](C)CN([C@@H](C)CO)S2(=O)=O | 1
COc1ccc(-c2cnc3c(c2)C(=O)N([C@@H](C)CO)C[C@@H](C)[C@H](CN(C)C(=O)C2CCOCC2)O3)cc1 | 0
C[C@H](CO)N1C[C@H](C)[C@H](CN(C)S(C)(=O)=O)Oc2ncc(Br)cc2C1=O | -1
CC(C)Cc1nc2sc3c(=O)[nH]cnc3c2c2c1CCC2 | -126
COCC#Cc1ccc2c(c1)O[C@H](CN(C)C(=O)COC)[C@@H](C)CN([C@H](C)CO)S2(=O)=O | 1
C[C@@H]1CN([C@H](C)CO)S(=O)(=O)c2ccc(C3=CCCCC3)cc2O[C@@H]1CN(C)S(C)(=O)=O | -25
C[C@@H](O)C#Cc1ccc2c(c1)O[C@H](CN(C)C)[C@@H](C)CN([C@@H](C)CO)S2(=O)=O | 3
C[C@@H]1CN([C@H](C)CO)C(=O)c2cc(/C=C/c3ccccc3)cnc2O[C@H]1CN(C)C(=O)C1CCOCC1 | -1
CCCC#Cc1cnc2c(c1)C(=O)N([C@@H](C)CO)C[C@H](C)[C@H](CN(C)Cc1cccnc1)O2 | -3
C[C@H]1CN([C@@H](C)CO)S(=O)(=O)c2ccc(-c3ccccc3)cc2O[C@@H]1CN(C)Cc1ccccc1C(=O)O | -26
C[C@H](CO)N1C[C@H](C)[C@@H](CN(C)C(=O)c2cccnc2)Oc2ncc(-c3ccc(C(=O)N(C)C)cc3)cc2C1=O | -5
CNC(=O)C[C@@H]1CC[C@@H]2[C@@H](COc3ccc(NC(=O)c4ccccc4F)cc3C(=O)N2C)O1 | 53*
COc1ccc(S(=O)(=O)N(C)C[C@@H]2Oc3ncc(/C=C/c4ccccc4)cc3C(=O)N([C@@H](C)CO)C[C@@H]2C)cc1 | 42*
CCNC(=O)Nc1ccc2c(c1)C(=O)N(C)[C@H]1CC[C@H](CC(=O)Nc3ccccc3F)O[C@@H]1CO2 | 53*
COCC#Cc1cnc2c(c1)C(=O)N([C@H](C)CO)C[C@@H](C)[C@H](CN(C)C(=O)Nc1ccc(OC)cc1)O2 | 6
COc1ccccc1NC(=O)N(C)C[C@H]1Oc2ncc(C#CCC(C)C)cc2C(=O)N([C@@H](C)CO)C[C@H]1C | -3
C[C@H](CO)N1C[C@H](C)[C@H](CN(C)Cc2ccncc2)Oc2ncc(-c3cccc(F)c3)cc2C1=O | -4
CC(=O)N(C)C[C@H]1Oc2cc(C#C[C@@H](C)O)ccc2S(=O)(=O)N([C@H](C)CO)C[C@@H]1C | 6
COc1cccc(NC(=O)N(C)C[C@H]2Oc3cc(-c4cccc(C(=O)N(C)C)c4)ccc3S(=O)(=O)N([C@@H](C)CO)C[C@@H]2C)c1 | -44
CC(C(=O)OCC(=O)Nc1ncc(Cl)cc1Cl)N1C(=O)c2ccccc2C1=O (stereo not given) | 36*
C[C@@H]1CN([C@@H](C)CO)C(=O)c2cc(C3=CCCCC3)cnc2O[C@H]1CN(C)Cc1ccccc1C(=O)O | 2
C[C@H]1CN([C@@H](C)CO)C(=O)c2cc(-c3cccc(C#N)c3)cnc2O[C@H]1CN(C)Cc1ccccc1 | 6
SMILES | miR-122 inh
C[C@@H]1CN([C@H](C)CO)C(=O)c2cc(-c3cccc(F)c3)cnc2O[C@H]1CN(C)Cc1ccncc1 | 5
CCCNC(=O)N(C)C[C@@H]1Oc2ncc(C#CCC3CCCC3)cc2C(=O)N([C@@H](C)CO)C[C@H]1C | -3
C/C=C/c1cnc2c(c1)C(=O)N([C@H](C)CO)C[C@@H](C)[C@@H](CN(C)C(=O)Cc1cccnc1)O2 | -15
C[C@H]1CN([C@@H](C)CO)C(=O)c2cccc(NC(=O)NC3CCCCC3)c2O[C@@H]1CN(C)Cc1ccc(C(F)(F)F)cc1 | -121
CCC(=O)Nc1ccc2c(c1)OC[C@H](C)N(CCC(F)(F)F)C[C@H](C)[C@H](OC)CN(C)C2=O | -3
C[C@@H]1CN([C@@H](C)CO)C(=O)c2cc(C#CC3CC3)cnc2O[C@@H]1CN(C)C | -2
CCOc1ccc(S(=O)(=O)Nc2cccc(Cl)c2)cc1 | -90
C[C@@H]1CN([C@@H](C)CO)C(=O)Cc2cc(NC(=O)Nc3ccc(C(F)(F)F)cc3)ccc2O[C@@H]1CN(C)C(=O)Nc1cccc2ccccc12 | -265
CCCC#Cc1cnc2c(c1)C(=O)N([C@H](C)CO)C[C@H](C)[C@H](CN(C)C(=O)Cc1ccccc1)O2 | -1
COc1cccc(-c2cnc3c(c2)C(=O)N([C@@H](C)CO)C[C@@H](C)[C@H](CN(C)CC2CCOCC2)O3)c1 | 4
CCCN(C)C[C@H]1Oc2cc(C#CC3(O)CCCC3)ccc2S(=O)(=O)N([C@H](C)CO)C[C@H]1C | -2
C[C@H]1CN([C@@H](C)CO)S(=O)(=O)c2ccc(C#CC3CC3)cc2O[C@@H]1CN(C)Cc1ccccn1 | -66
